Reference: PubChem BioAssay (Tox21)
Records with an inconclusive call do not appear. A number with no mark means an inactive call. The call rests on the fitted dose curve; in most records, active means well fitted activation curve with a large enough effect in the signal ratio in the repeat runs (not every such curve was filed as active); inconclusive means weak or mixed curves, or effect the other way; inactive means no such curve, though single readings can be large or run the other way; the % refers to the signal ratio.

Experiment: qHTS assay for small molecule agonists of the antioxidant response element (ARE) signaling pathway (AID 743202)
Settings: HepG2 ARE-bla reporter, beta-lactamase FRET, 16 h; series mostly up to 73.3 µM; activation: at the top concentration
Source text: U.S. Tox21 Program National Center for Advancing Translational Sciences [NCATS] NIH Chemical Genomics Center [NCGC] U.S. Environmental Protection Agency [EPA] National Institutes of Environmental Health Sciences [NIEHS] National Toxicology Program [NTP] U.S. Food and Drug Administration [FDA] Tox21 Assay Overview: Oxidative stress has been implicated in the pathogenesis of a variety of diseases ranging from cancer to neurodegeneration. The antioxidant response element (ARE) signaling pathway plays an important role in the amelioration of oxidative stress. The CellSensor ARE-bla HepG2 cell line (Invitrogen) can be used for analyzing the Nrf2/antioxidant response signaling pathway. Nrf2 (NF-E2-related factor 2) and Nrf1 are transcription factors that bind to AREs and activate these genes. The CellSensor ARE-bla Hep G2 cell line contains a beta-lactamase reporter gene under control of the Antioxidant Response Element (ARE) stably integrated into HepG2 cells. The activation of the report gene under culture conditions can be detected by fluorescence intensity. This cell line has been used to screen the Tox21 10K compound library to identify agonists that induce oxidative stress.
Tox21 Assay Protocol Summary: The ARE-bla cells were dispensed at 2,000 cells/5 ul/well in 1536-well black wall/clear bottom plates using a Multidrop dispenser. After the assay plates were incubated at a 37 C/5% CO2 incubator for 5 hours, 23 nL of compounds dissolved in DMSO, positive controls or DMSO only was transferred to the assay plate by a pin tool. The plates were incubated at 37 C for 16 hours. After 1 uL of LiveBLAzer B/G FRET substrate was added using a Flying Reagent Dispenser, the plates were incubated at room temperature for 2 hours, and fluorescence intensity was measured by an Envision plate reader.
On the % scale 0 is the no-effect control and ±100 the full control effect.

SMILES	activation
C/C=C(\C)C(=O)OC/C=C(\C)CCC=C(C)C	-14.3%
CCCCCCCCCCCBr	-2.38%
Cc1nc2ccc(Cl)cc2[nH]1	-5.39%
COC(=O)c1ccccc1Cl	-0.727%
Cc1ccc(O)c([N+](=O)[O-])c1	12.5% [at 94.8 µM]
NCC1CCC(C(=O)Oc2ccc(CCC(=O)O)cc2)CC1 (stereo not given)	-8.42%
Cc1ccc(S(=O)(=O)NC(=O)NN2CC3CCCC3C2)cc1 (stereo not given)	0.863%
C=CC(=O)CC	-14.5% [at 94.8 µM]
CCCC[O][Al]([O]CCCC)[O]CCCC	-16.1%
C=CCON/C(CCC)=C1\C(=O)CC(C)(C)C(C(=O)OC)=C1O	-9.78%
NC[C@H]1O[C@H](O[C@H]2[C@H](O)[C@@H](O[C@H]3O[C@H](CO)[C@@H](O)[C@H](N)[C@H]3O)[C@H](N)C[C@@H]2N)[C@H](N)[C@@H](O)[C@@H]1O	-10.5% [at 34.3 µM]
COc1ccc(Cl)cc1C	10.5% [at 94.8 µM]
Nc1cc(S(=O)(=O)O)ccc1O	-3.49%
CC1(C)C(=O)C(C)(C)C1=O	-5.69%
CCCCCCCCCCCCCCCC(=O)OC	-0.182% [at 34.3 µM]
CC(CC(=O)Cl)CC(C)(C)C (stereo not given)	-0.014% [at 94.8 µM]
CCN(CC)CC(=O)Oc1ccc(NC(C)=O)cc1	-2.43%
Clc1cc(Cl)c(Cl)c(Cl)c1Cl	-2.18%
COC(=O)c1cc(Cl)c(NC(C)=O)cc1OC	-4.75%
OCCC(F)(F)C(F)(F)C(F)(F)C(F)(F)C(F)(F)C(F)(F)F	-10.2%

SMILES	activation
CNCCc1ccccn1	13.6%
CC(C)(C)NCC(O)COc1cccc2c1CCC(=O)N2 (stereo not given)	2.83%
CCOc1ccccc1OCCN[C@H](C)Cc1ccc(OC)c(S(N)(=O)=O)c1	16.3%
CCCCC(O)/C=C(C)/C=C/C=C/C(=O)N1CCCC1=O (stereo not given)	7.16%
CC(=O)Oc1ccc(C(C)=O)cc1	4.39% [at 94.8 µM]
CCCCCCC(=O)c1ccccc1	-9.98%
CNC(=O)c1c(I)c(NC(C)=O)c(I)c(C(=O)O)c1I	10.4%
C=CCN1CCc2nc(N)sc2CC1	9.41%
CCCCNCC	3.19%
CCN1CCN(C(=O)N[C@@H](C(=O)N[C@@H]2C(=O)N3[C@@H]2SC(C)(C)[C@H]3C(=O)O)c2ccccc2)C(=O)C1=O	-0.895%
O=P(O)(O)C(O)(Cc1cccnc1)P(=O)(O)O	9.22%
CC(C)C(C)C	1.96%
N=C(N)N	-6.05%
O=C(OOC(=O)c1ccccc1)c1ccccc1	13.9%
CC/C=C\CCCCCCCCCCOC(C)=O	-11.7%
Cc1cc(C)c(C)c(C)c1	-14.5%
CC(C)=CCC/C(C)=C\C#N	1.21%
CC[C@@]1(c2ccccc2)NC(=O)N(C)C1=O	6.42%
C/C=C(\C)C=O	-3.65% [at 94.8 µM]
Cc1ccc(Br)cc1	-3.82%
